Screens deposited in PubChem BioAssay by National Center for Advancing Translational Sciences (NCATS).
Shown are actives, neighbours in structure and some others; about 19% of the full set was active somewhere.
HT1080 IDH1KD tx = qHTS for induction of synthetic lethality in tumor cells producing 2HG: qHTS for the HT-1080-IDH1KD cell line; HT-1080 IDH1 knockdown viability, ATP luminescence, 48 h; Potency, µM (doses to about 46.1 µM), inactives show at the highest dose activity, negative = toxicity, most hits filed as cytotoxic; hit rate 2% among 360,000; AID 686971, 2013;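 note: potency is the fitted concentration of half-maximal effect; 0% = DMSO wells and -100% = cell-free medium wells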
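Luminescent ATP read-out (CellTiter-Glo, 10 min at room temperature) after 48 h compound exposure at 37 °C gave viability of IDH1-knockdown HT-1080 cells. Activity was normalised to DMSO and cell-free wells, then fitted as concentration-response curves.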
IL1B secr inh = qHTS for Inhibitors of Inflammasome Signaling: IL-1-beta AlphaLISA Primary Screen; hit rate 4.7% among 360,000; AID 743279, 2014; activity change, % at 57.5 µM; THP-1 LPS/ATP IL-1B secretion, AlphaLISA, 16 h; stronger effect = lower value; in the data active = activity change below about -50%; inconclusive = mostly about -30% to -49%
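Secreted IL-1B measured by AlphaLISA bead assay after 16 h compound exposure of THP-1 cells; compounds (final up to 57.5 uM) added 1 h before LPS (250 ng/mL) and ATP (1.25 mM) stimulation; lower signal means less secretion.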
HT1080-NT tox = qHTS for induction of synthetic lethality in tumor cells producing 2HG: qHTS for the HT-1080-NT fibrosarcoma cell line; HT-1080-NT fibrosarcoma viability, CellTiter-Glo ATP luminescence, 48 h; Potency, µM (series often up to 46.1 µM), for the others: top-dose activity, negative = less viability, hits mostly cytotoxic; hit rate 1.6% among 360,000;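 note: NT is the 2HG producing partner of a matched IDH1 knockdown line; potency is the fitted concentration of half-maximal effect; 0% = DMSO-treated cells and -100% = media-only wells without cells; nearly all actives have a fitted effect of over 55% in size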
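750 cells/well, RPMI + 5% FBS; 2 h settle, compound pin-transfer, 48 h at 37 degrees C. CellTiter-Glo 10 min RT, luminescence. Normalized to DMSO and media-only wells.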
DT40 TDP1 no CPT = qHTS for Inhibitors of human tyrosyl-DNA phosphodiesterase 1 (TDP1): qHTS in cells in absence of CPT. DT40 Tdp1-/- hTDP1 cells, no CPT, ATP luminescence, 48 h. Potency, µM (titrated, usually from 46.2 µM), without a hit: at the highest dose activity change, negative = growth inhibition, actives largely listed as inhibitors. hit rate 15% among 420,000; note: potency is the fitted concentration of half-maximal effect; nearly all actives have a fitted effect of over 55% in size
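Chicken DT40 Tdp1-/- cells complemented with human TDP1, screened without camptothecin (DMSO vehicle only), 400 cells/well. Compounds pin-transferred, cells incubated at 37 °C for at least 48 hr. Growth read as ATP-dependent luminescence (CellTiter-Glo, 30 min at RT).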
DT40 TDP1 CPT = qHTS for Inhibitors of human tyrosyl-DNA phosphodiesterase 1 (TDP1): qHTS in cells in presence of CPT; chicken DT40 Tdp1-/-;hTDP1 cells + 20 nM CPT, ATP luminescence, 48 h; Potency, µM (doses to about 46.2 µM), without a hit: top-dose activity change, negative = growth inhibition, hits mostly inhibitors; hit rate 12% among 420,000; AID 686979, 2013; note: potency is the fitted concentration of half-maximal effect; nearly all actives have a fitted effect of over 55% in size
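Chicken DT40 Tdp1-/- cells complemented with human TDP1, 400 cells/well, exposed to compounds plus 20 nM camptothecin for at least 48 h at 37 C; viability read as ATP content by CellTiter-Glo luminescence.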
An asterisk follows results filed as active; i = inactive; ? = inconclusive; . = no result given; [ ] = remark or other dose. Unless noted, calls come from the whole dose curve; as a rule, active = well fitted curve in the direction sought with a large enough effect; inconclusive = small, poorly fitted or top-dose-only effect, or another doubt; inactive = no such curve, though single readings can be large; an effect the other way counts as inactive or inconclusive. Unless noted, % is set by controls: 0 for no effect and ±100 for the full control effect.

SMILES	HT1080 IDH1KD tx	IL1B secr inh	HT1080-NT tox	DT40 TDP1 no CPT	DT40 TDP1 CPT
Cc1ccc(S(=O)(=O)N2CCN(S(=O)(=O)c3cccs3)CC2)cc1	6.3%	i	-4.8%	-1.7%	1.3%
CCN1C(=O)N/C(=C/c2cc(C)n(Cc3ccccc3)c2C)C1=O	-28.6%	-23.3	-18.4%	?	18.4µM*
C/C(=N\NC(=O)c1ccc(NS(=O)(=O)c2cccs2)cc1)c1ccccc1	-2.6%	0.0	3.3%	-23.7%	-10.3%
CCCNc1nc2c(c(=O)[nH]c(=O)n2C)n1CCCc1ccccc1	10.1%	10.0	5.2%	-0.5%	-11.2%
CCN1C(=O)/C(=C/C=C2/CCCN2C)OC1=S	8.1%	2.1	7.0%	5.17µM*	?
CCNc1nc(NCC)nc(-n2cc(C(=O)c3cc(Cl)ccc3O)cn2)n1	.	.	.	10µM*	?
OC[C@@H]1CN(Cc2ccco2)C[C@H](n2cnc3c(NCc4ccncc4)ncnc32)O1	21.1%	11.6	7.6%	14.2%	3.7%
CN(Cc1ccccc1)S(=O)(=O)c1ccc(NC(=S)NC(=O)C2CCCCC2)cc1	-26.7%	36.6	-5.5%	14.6µM*	11.6µM*
CCN(CC)C(=O)c1ccc(Oc2ccc([N+](=O)[O-])cc2Cl)cc1	-11.6%	-7.8	-1.5%	16.4µM*	?
CC(=O)c1cccc([N+](=O)[O-])c1	16.0%	5.1	3.3%	5.7%	2.8%
Fc1cccc(Cl)c1CSc1nnc2ccccn12	7.6%	-2.5	18.8%	8.4%	13.0%
O=C(c1ccoc1)N1CCC2(CC1)Oc1ccc(Cl)cc1C(=O)C21CC(c2ccccc2)=NO1 (stereo not given)	-1.0%	-12.9	-4.1%	?	?
CC(=O)N1N=C(c2ccc3ccccc3c2)OC1(C)C	3.1%	10.3	0.4%	?	18.4µM*
Cc1cc(CN2CCCC(C(=O)Nc3ccc(-c4nc5ccccc5[nH]4)cc3)C2)n[nH]1 (stereo not given)	?	-15.8	-21.4%	?	18.4µM*
CCN(CC(=O)NCc1cccs1)C(=O)c1ccc(-c2ccccc2F)o1	10.7%	12.1	1.1%	18.4µM*	?
COc1cc(CNCc2cccs2)ccc1OCc1ccccc1	0.0%	-22.4	?	-19.4%	-29.1%
CN1CCN(S(=O)(=O)c2cccc(C(=O)NCCC3=CCCCC3)c2)CC1	-0.5%	5.6	18.6%	?	?
CCCCCCn1c(NCC)nc2c1c(=O)n(C)c(=O)n2C	-18.2%	-6.5	-22.7%	2.59µM*	6.51µM*
CCN(CC)S(=O)(=O)c1cc(C(=O)Oc2cccc(-c3cnc4ccccc4n3)c2)ccc1OC	-14.5%	15.9	-0.4%	20.6µM*	?
Cc1ccc(S(=O)(=O)CCC(=O)N2CCN(c3ccccc3O)CC2)cc1	1.7%	?	-5.5%	3.5%	-14.8%
c1ccc(-c2cc(-c3ccccc3)n3ncnc3n2)cc1	-2.2%	-11.1	0.9%	29.1µM*	?
CC(C)(C)S(=O)(=O)N1Cc2cc(=O)n(Cc3ccccc3)c(CCO)c2[C@H]1CCO	0.4%	-6.2	-0.6%	-5.2%	6.9%
COC(=O)c1c(NC(=O)c2ccco2)sc(C)c1C	-18.5%	10.0	1.5%	-11.4%	-7.5%
CCc1nnc(NC(=O)c2cc(S(=O)(=O)N3CCN(c4ccccc4)CC3)ccc2Cl)s1	3.6%	14.9	-5.4%	-7.3%	-27.1%
CC(=O)c1cccc(NS(=O)(=O)c2cc(-c3onc(C)c3C)ccc2C)c1	.	.	.	-19.9%	?
SMILES	HT1080 IDH1KD tx	IL1B secr inh	HT1080-NT tox	DT40 TDP1 no CPT	DT40 TDP1 CPT
O=C(N=C1c2ccccc2CN1c1ccccc1)c1cccc([N+](=O)[O-])c1	-0.2%	-4.1	-2.9%	11.6µM*	-12.5%
Nc1sc(-c2ccccc2)cc1C(=O)N1CCN(c2ccccc2)CC1	-2.2%	-25.6	-27.1%	?	?
CCOC(=O)c1c(C)c(C(=O)NCc2ccc(Cl)cc2)c(C)n1CC	.	.	.	25.9µM*	?
COc1ccc(-c2cn3nc(N4CCC(C(=O)NCc5cccc(Cl)c5)CC4)sc3n2)cc1	.	.	.	-28.7%	?
C[C@@H]1CN([C@H](C)CO)C(=O)CCCn2nncc2CO[C@@H]1CN(C)S(=O)(=O)c1ccc2ccccc2c1	-6.6%	-8.9	-13.1%	?	-14.7%
O=[N+]([O-])c1cccc(COc2ccccc2CN2CCCC2)c1	5.8%	1.2	0.2%	-23.7%	-22.1%
COc1ccc(C(=O)/C(=C/O)N=Nc2ccc(F)cc2)cc1	?	-98.5*	?	?	?
C(=C1c2ccccc2-c2ccccc21)c1ccccn1	?	-8.0	-19.0%	13µM*	?
Cc1cc(-c2csc3nc[nH]c(=S)c23)cc(C)c1C	14.6µM*	-8.9	16.4µM*	5.17µM*	5.8µM*
Cc1cc(Br)cn2c(Cc3ccsc3)c(-c3ccccc3)nc12	-14.6%	16.0	-16.4%	?	?
CCCC(C(=O)Nc1cccc(S(=O)(=O)N2CCCC2)c1)c1ccccc1 (stereo not given)	-28.9%	-8.5	?	20.6µM*	23.1µM*
O=C(c1ccccc1)C(c1ccccc1)[n+]1csc2ccccc21 (stereo not given)	.	.	.	11.2µM*	?
COc1cc(/C=C2/SC(=S)N(CCC(=O)N3CCN(C)CC3)C2=O)cc(OC)c1OC	-7.9%	-13.5	-1.6%	23.1µM*	?
Cc1cccn2c(Nc3ccccc3)c(-c3ccccn3)nc12	-11.4%	-9.1	?	20.6µM*	18.4µM*
Cc1c(NS(=O)(=O)c2cccc(C(=O)OCC(=O)c3ccc(Cl)cc3)c2)c(=O)n(-c2ccccc2)n1C	1.7%	14.7	6.1%	-12.3%	-20.0%
